PubChem BioAssay AID1259318 (Sanford-Burnham Center for Chemical Genomics, 2017)
About 3,000 (0.81%) of roughly 370,000 compounds were called active.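 Rule for the calls: active = activity above about 14% (limit read from the data; passing the limit was not always enough); inactive = the rest.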 The list comes from a sample in which actives are over-represented; it also holds similar structures and randomly drawn compounds.

Biological target: Nuclear receptor subfamily 1 group D member 1 (Homo sapiens) (UniProt P20393)
Assay: modulators of Rev-erb alpha DNA binding, primary screen, biochemical, FITC-DNA, fluorescence polarization, uHTS (AID 1259318);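 note: 0% = DMSO wells with 35 nM protein and 100% = DMSO wells with 750 nM protein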
Conditions: Rev-erbα–FITC-DNA binding, 90 min, at 10 µM, active compounds read high

Sequence of Nuclear receptor subfamily 1 group D member 1 (Homo sapiens) (P20393 whole entry, looked up): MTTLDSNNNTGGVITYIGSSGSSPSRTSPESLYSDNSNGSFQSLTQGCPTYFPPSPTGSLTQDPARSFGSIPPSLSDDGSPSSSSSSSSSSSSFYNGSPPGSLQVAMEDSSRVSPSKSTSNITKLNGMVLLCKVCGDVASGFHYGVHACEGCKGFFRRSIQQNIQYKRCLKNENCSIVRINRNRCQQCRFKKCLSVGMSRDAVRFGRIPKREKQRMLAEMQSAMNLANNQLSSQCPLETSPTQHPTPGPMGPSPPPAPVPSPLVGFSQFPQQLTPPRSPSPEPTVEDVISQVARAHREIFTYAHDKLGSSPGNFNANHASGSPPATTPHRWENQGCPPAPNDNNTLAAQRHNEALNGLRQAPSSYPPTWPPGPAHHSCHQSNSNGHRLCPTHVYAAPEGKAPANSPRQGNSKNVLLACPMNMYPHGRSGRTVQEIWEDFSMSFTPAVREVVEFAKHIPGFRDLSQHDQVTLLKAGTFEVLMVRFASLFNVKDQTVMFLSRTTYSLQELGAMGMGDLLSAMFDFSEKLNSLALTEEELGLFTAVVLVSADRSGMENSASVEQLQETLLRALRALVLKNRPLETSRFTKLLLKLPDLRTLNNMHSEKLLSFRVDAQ

activity, active:
Cc1ccc(S(=O)(=O)c2c[nH]c3ccc(Cl)cc3c2=O)cc1 136%
COc1ccc(-c2nnc3ccc(SCc4ccccc4)nn23)cc1 25.6%
COc1cc(OC)c(N2CC(C(=O)Nc3cc(Cl)ccc3N3CCOCC3)CC2=O)cc1Cl (stereo not drawn) 15.7%
CCOc1ccc2cc(C#N)c(SCC(=O)OC)nc2c1 116%
COCCCNc1nc2c(-c3cccc(C)c3)nnn2c2ccc(Cl)cc12 52.9%
COc1ccc(CC(=O)Nc2ccc(-c3nnc(-c4ccc(C)cc4)o3)cc2)cc1 26.4%
COc1ccc(C(=O)Nc2cccc(NC(=O)c3ccc(OC)cc3OC)n2)c(OC)c1 22.5%
CCOc1nc(-c2ccc(OC)cc2)ccc1-c1noc(-c2cc(OC)c(OC)c(OC)c2)n1 26.3%
S=c1nccc(-c2cc(Cl)sc2Cl)[nH]1 20.9%
Cc1nc(N2CCN(c3ccccn3)CC2)c2c(C)c(C(=O)Nc3ccc(F)c(Cl)c3)sc2n1 32%
COc1ccc(S(=O)(=O)N2CCN(c3ncnc4c(-c5ccccc5)nsc34)CC2)cc1 27.5%
CC(C)OCCCNC(=O)CN1C(=O)/C(=C/c2ccccc2F)Oc2ccccc21 25%
CC(C)C(C)NC(=O)COc1nc2ccccc2nc1N(C)C1CCCCC1 (stereo not drawn) 62.5%
Cc1nc2nc(SCC(=O)c3ccccc3)[nH]c2cc1Br 34.1%
CCOc1ccc2nc(Cl)c(C3CC(c4ccccc4)=NN3C(=O)c3cccs3)cc2c1 (stereo not drawn) 36%
COc1cc2c(cc1NC(=O)CN1CCN(S(=O)(=O)c3ccc(F)cc3)CC1)oc1ccccc12 14.1%
Cc1cccc(Nc2nc3c(S(=O)(=O)c4ccccc4)nnn3c3ccccc23)c1C 47.9%
COc1ccc2sc(-c3ccc(S(C)(=O)=O)cc3)c(-c3ccc(C(N)=O)cc3)c2c1 29.1%
CCCNC(=O)Nc1ccc2c(c1)C(=O)N(C)[C@H]1CC[C@H](CC(=O)NCC3CCCCC3)O[C@@H]1CO2 119%
COc1ccc(Cc2nnc(NC(=O)c3ccc(OC)cc3OC)s2)cc1 45.2%
COc1cc(OC)cc(-c2c(C#Cc3ccsc3)c3cc(-c4ccc(SC)cc4)ccc3n2C)c1 34.1%

activity, inactive:
CCC(C)[C@H]1O[C@]2(CC[C@@H]1C)C[C@@H]1C[C@@H](C/C=C(\C)[C@@H](O[C@@H]3C[C@H](OC)[C@H](O[C@H]4C[C@H](OC)[C@@H](O)[C@H](C)O4)[C@H](C)O3)[C@@H](C)/C=C/C=C3\CO[C@@H]4[C@H](O)C(C)=C[C@@H](C(=O)O1)[C@]34O)O2 (stereo partly drawn) 6.63%
C=CCNC(=S)/N=c1/ccccn1Cc1ccccc1 3.96%
COc1ccc(CNC(=O)CN2CCC(n3nnc4cc(F)ccc43)CC2)cc1 0.03%
COc1ccccc1NC(=O)COc1ccc(C(=O)OCC(=O)N(C(C)C)C(C)C)cc1OC 0.89%
CCOC(=O)c1cc(-c2ccc(Cl)s2)nc2c1c(C)nn2C 11.4%
CCOC(=O)c1cn[nH]c1NC(=S)Nc1ccccc1 -3.54%
Cc1ccc(S(=O)(=O)N(Cc2cc3ccccc3[nH]c2=O)CC2CCCO2)cc1 (stereo not drawn) -1.97%
Cc1ccc(-c2noc(CCC(=O)Nc3ccccc3N3CCN(C)CC3)n2)cc1 3.69%
CCN(CC)C(=O)CSc1nnc(-c2cnccn2)n1-c1ccc(C)cc1 5.46%
CCOC(=O)c1c(NC(=O)C2CC=CCC2C(=O)O)sc(C)c1CC (stereo not drawn) -10.6%
NC(=O)C1CCN(Cc2nc3c(Br)cc(Br)cc3c(=O)[nH]2)CC1 -0.27%
CS(=O)(=O)c1ccc(Cl)c(NC(=O)COC(=O)c2ncc(Cl)c(Cl)c2Cl)c1 -0.27%
O=C1NS(=O)(=O)c2ccccc21 4.73%
C=CCN(Cc1ccc2c(c1)OCO2)C(C#CC1CC1)C(C)(C)C (stereo not drawn) 0.61%
CCCc1nc2c(C)cc(-c3nc4ccccc4n3C)cc2n1Cc1ccc(-c2ccccc2C(=O)O)cc1 3.42%
Cc1ccc2c(cnn2C(=O)CCC(=O)NC2CCCC2)c1 8.51%
COc1ccc(CCNc2cc(C)nc3c(-c4ccc(Cl)cc4)c(C)nn23)cc1OC 7%
COC(=O)CN1C(=O)C(C)(C)Oc2ccc(C(=O)Nc3cccc(OC)c3)cc21 6.32%
Cn1cnc([N+](=O)[O-])c1Sc1n[nH]c(N)n1 -0.66%
CCOc1ccc(NC(=O)CN(C)C(=O)CCSc2ccc(F)cc2)cc1OCC -6.91%
O=C(C1CCN(S(=O)(=O)Cc2ccccc2)CC1)N1CCCc2ccccc21 -2.58%
COc1ccc(-c2csc3ncnc(N4CCN(S(=O)(=O)c5cccc(F)c5)CC4)c23)cc1 3.12%
COc1ccc(S(=O)(=O)N2CCCCC2)cc1NC(=O)COc1ccccc1 1.75%
CC(NC(=S)Nc1ccccc1)C(c1cccs1)N1CCOCC1 (stereo not drawn) 4.26%
COc1ccc(-c2nn(C)c(=O)c3ccccc23)cc1CNC(=O)C1CCCCC1 -3.48%
CCOC(=O)N1CCN(c2cc(C)c([N+](=O)[O-])cc2F)CC1 -1.95%
Cc1cccc(NC(=O)CSc2nc3c(c(=O)[nH]2)CCC3)c1C -4.62%
CCN(CCCNC(=O)c1ccc2c(c1)NC(=O)CN2C)c1cccc(C)c1 -3.82%
COc1ccccc1NC(=O)COC(=O)CNC(=O)C1CCCCC1 -2.69%
Cn1nccc1NS(=O)(=O)c1ccc(F)cc1 3.3%
CC(C(=O)O)c1ccc(C2CCCCC2)c2ccccc12 (stereo not drawn) -0.34%
Cc1cc(C(=O)OCC(=O)Nc2ccc(F)c(F)c2)c(C)o1 4.64%
COc1cc(OC)cc(C(=O)NCCSCc2ccc(Cl)cc2)c1 -1.8%
CCN(CC(=O)Nc1c(F)cccc1F)C(=O)C1CCC1 -2.66%
NC1=NC(c2ccc([N+](=O)[O-])cc2)N(c2ccc(F)cc2)C(N)=N1 (stereo not drawn) 5.54%
Cc1ccc(N=C2NC(=O)c3cccc([N+](=O)[O-])c32)cc1 -0.93%
O=C(CN1C(=O)/C(=C/c2ccccc2F)Sc2ccccc21)NCc1cccnc1 -1.22%
O=C(CN1CCC(NC(=O)C2CC2)CC1)Nc1ccccc1[N+](=O)[O-] -2.64%
O=C(CC1SC(=Nc2ccccc2)N(Cc2ccccn2)C1=O)Nc1cccc(Cl)c1 (stereo not drawn) 1.93%
COCCOC(=O)c1c(C)oc2cc(Br)c(OCC(N)=O)cc12 -0.63%
O=C(CN1CCC(NC(=O)NCc2ccccc2)CC1)Nc1ccc2c(c1)OCCO2 -2.38%
CC1CN(C(=O)c2ccc3c(c2)OCO3)OC(c2ccccc2)O1 (stereo not drawn) 8.07%
COc1ccc(CNC(=O)COC(=O)/C=C/c2ccc(S(=O)(=O)N3CCOCC3)cc2)cc1 -0.37%
CCN(CC)CCCNC(=O)c1ccc2c(=O)n(Cc3ccc4c(c3)OCO4)c(=S)[nH]c2c1 -2.35%
CCCNC(=S)NC1CC2CCCC(C1)N2CC(C)C (stereo not drawn) 1.93%
C=CCN1C(=O)[C@@H](CC(=O)NCC2CCCCC2)[C@]2(C(=O)OC)CCCCC=C12 8.08%
Clc1ccc(-n2c(COc3ccccc3)nnc2SCc2nc3ccccc3[nH]2)cc1 -0.37%
Cn1c(=O)c2c(-c3cccc(Br)c3)c(C#N)c(N)nc2n(C)c1=O -4.07%
CN(C(=O)CSc1nnc(-c2ccc(C(C)(C)C)cc2)n1C)C1CCS(=O)(=O)C1 (stereo not drawn) -0.03%
O=C(c1cccc(Br)c1)N1CCN(C2=NS(=O)(=O)c3ccccc32)CC1 1%
CN(C(=O)COC(=O)Cn1cnc2c1c(=O)n(C)c(=O)n2C)C1(C#N)CCCCC1 0.32%
CC(=O)C1=C(C)N(Cc2ccccc2)C(=S)NC1c1cccc(Br)c1 (stereo not drawn) -3.28%
COc1ccc(S(=O)(=O)N2CCSCC2)cc1 -4.2%
CC(C)NC(=O)CCCn1c(=S)[nH]c2cc3c(cc2c1=O)OCO3 -1.56%
O=C1NC(c2ccccc2)=NC1(Nc1ccccn1)C(F)(F)F (stereo not drawn) -2.21%
CCOC(=O)c1nnn2c1nc(N1CCN(c3ccccc3)CC1)c1ccccc12 -1.6%
CCOC(=O)c1ccc(NC(=O)Cn2cnc3cc(C)c(C)cc32)cc1 1.51%
CCOC(=O)c1c(C)[nH]c(C(=O)NCCN2CCOCC2)c1C 1.96%
COC(=O)Cn1c2ccc(C)cc2c2nc(C)sc21 5.92%
CCCOc1ccc(Oc2c(Cl)cnn(Cc3cccc4ccccc34)c2=O)cc1 -0.89%
C=CCNC(=O)C12CC3CC(C1)CC(C(=O)NCC=C)(C3)C2 1.74%
C/C(=N\NC(=O)c1cc2c(s1)CCC(C)C2)c1cccnc1 (stereo not drawn) -5.04%
CCCCCC1CC(COc2ccccc2)OC1=O (stereo not drawn) 3.77%
CCOC(=O)NC(=O)CSc1nnc(SCCC(=O)O)s1 0.79%
COc1ccc(NC(=O)c2sc(=O)n(Cc3ccc(S(=O)(=O)N(C)C)cc3)c2C)cc1 4.54%
Cc1ccc(CC(=O)Nc2cccc(C#N)c2)cc1 0.97%
C=C(C)C1CC=C(C)/C(=N/NC(=O)CCCNc2cccc(C)c2)C1 (stereo not drawn) -3.69%
